From PubChem
Tau fibril ThT: qHTS for Inhibitors of Tau Fibril Formation, Thioflavin T Binding | Microtubule-associated protein tau (Homo sapiens), P10636 | 2.1% of 270,000 active | Potency, µM (doses to about 57.4 µM), for inactives: top-dose activity, negative = inhibition, most hits filed as inhibitors | recombinant tau K18 P301L, heparin-induced fibrillization, ThT fluorescence; note: nearly all actives have a fitted effect of over 55% in size
Target sequence (P10636 561-689 P618L limits assumed): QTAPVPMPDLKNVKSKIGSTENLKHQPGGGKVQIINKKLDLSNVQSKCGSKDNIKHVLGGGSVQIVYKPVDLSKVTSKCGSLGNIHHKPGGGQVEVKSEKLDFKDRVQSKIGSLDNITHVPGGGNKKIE
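Heparin-induced fibrillization of the P301L-mutant K18 repeat-domain fragment of human tau was followed by ThT binding in quantitative high-throughput format.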
Tau fibril FP: qHTS for Inhibitors of Tau Fibril Formation, Fluorescence Polarization; Microtubule-associated protein tau (Homo sapiens), P10636; K18 P301L tau heparin fibrillization, Alexa594 FP, 6 h; Potency, µM (top dose mostly 57.7 µM), inactives show at the highest dose activity, negative = inhibition, hits mostly inhibitors; 0.39% of 280,000 active; AID 1468, 2008; note: nearly all actives have a fitted effect of over 55% in size
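FP of Alexa 594-tau after heparin (20 uM) induction. Substrate: human K18 P301L, 15 uM unlabeled, 0.24 uM labeled. Buffer 100 mM sodium acetate pH 7. 6 hr, 37 C.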
VP16 counter: VP16 counterscreen qHTS for inhibitors of ROR gamma transcriptional activity. Drosophila S2 Gal4-VP16 UAS-luciferase, luminescence, 20 h. Potency, µM (doses to about 53.6 µM), for the others: top-dose activity, negative = inhibition, most hits filed as inhibitors. 3.5% of 310,000 active;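 note: Gal4-VP16 expression switched on by copper sulfate through the metallothionein promoter; nearly all actives have a fitted effect of over 50% in size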
RORgamma inh: qHTS for inhibitors of ROR gamma transcriptional activity. Drosophila S2 Gal4-RORgamma UAS-luciferase reporter, 20 h. Potency, µM (series often up to 53.6 µM), without a hit: at the highest dose activity change, negative = inhibition, actives largely listed as inhibitors. 5.4% of 310,000 active; note: nearly all actives have a fitted effect of over 60% in size
Target sequence (P51450 whole entry, looked up, the tested form may be a part): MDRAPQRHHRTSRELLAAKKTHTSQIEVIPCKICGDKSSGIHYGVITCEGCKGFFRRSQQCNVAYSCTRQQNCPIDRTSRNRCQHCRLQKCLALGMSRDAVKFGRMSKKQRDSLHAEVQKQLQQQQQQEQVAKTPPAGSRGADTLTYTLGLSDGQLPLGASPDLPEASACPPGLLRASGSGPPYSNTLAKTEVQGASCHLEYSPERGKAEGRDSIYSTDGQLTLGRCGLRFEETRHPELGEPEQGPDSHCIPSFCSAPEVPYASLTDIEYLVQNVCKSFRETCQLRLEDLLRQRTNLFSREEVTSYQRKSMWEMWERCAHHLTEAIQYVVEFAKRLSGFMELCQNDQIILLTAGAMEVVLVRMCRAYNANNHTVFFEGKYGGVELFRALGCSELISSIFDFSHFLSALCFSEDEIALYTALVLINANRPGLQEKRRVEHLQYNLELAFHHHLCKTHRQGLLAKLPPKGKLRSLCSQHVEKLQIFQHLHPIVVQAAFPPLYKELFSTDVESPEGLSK
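Stably transfected Drosophila Schneider cells are the test system, with ROR gamma fused to Gal4 and luciferase under UAS control; luminescence is read after 20 hr of 700 uM copper sulfate induction at ambient temperature.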
Tau fluor counter: Counterscreen qHTS for Inhibitors of Tau Fibril Formation, Fluorescence Polarization | tau K18 P301L (four-repeat tau fragment) Alexa594 fluorescence, heparin fibrillization | Potency, µM (top dose mostly 57.7 µM), inactives show top-dose activity change, negative = decrease | 0.93% of 280,000 active; note: nearly all actives have a fitted effect of over 55% in size
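Human K18 P301L tau (15 uM unlabeled plus 0.24 uM Alexa 594-labeled, final) in 100 mM sodium acetate pH 7 was mixed with compound and 20 uM heparin and incubated 6 hr at 37 C.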
An asterisk follows results filed as active; [ ] = dose if it differs, or a comment. Hits are enriched below; roughly 7.3% of the tested compounds scored in any of these assays. Calls come from the whole dose curve; as a rule, active = well fitted curve in the direction sought with a large enough effect; inconclusive = small, poorly fitted or top-dose-only effect, or another doubt; inactive = no such curve, though single readings can be large; an effect the other way counts as inactive or inconclusive. % is set by controls: 0 for no effect and ±100 for the full control effect; potency is the fitted concentration of half-maximal effect.

Results for O=[N+]([O-])c1ccc(N2CCN(C(=S)NC3CCCCC3)CC2)cc1 ?
Tau fibril ThT: 10µM*; Tau fibril FP: 0%; VP16 counter: inconclusive; RORgamma inh: -1%; Tau fluor counter: inconclusive

How did CNC(=S)NNC(=O)c1sc2cc(C(F)(F)F)cnc2c1-c1ccccn1 do in these assays?
Tau fibril ThT: -5%; Tau fibril FP: -3%; VP16 counter: -18%; RORgamma inh: 1.1µM*; Tau fluor counter: -3%

What do the screens show for `C=CCN=C1S/C(=C\c2ccc(N(C)C)cc2)C(=O)N1CC=C`?
Tau fibril ThT: inconclusive; Tau fibril FP: 9%; VP16 counter: -16%; RORgamma inh: -30%; Tau fluor counter: inconclusive

Results for Cc1ccc(NC(=O)CCl)cc1S(=O)(=O)N1CCCCCC1 ?
Tau fibril ThT: -10%; Tau fibril FP: 0%; VP16 counter: inconclusive; RORgamma inh: 11µM*; Tau fluor counter: -11%

What do the screens show for `O=C1NN(c2cccc(Br)c2)C(=O)/C1=C/c1ccc(-c2cc([N+](=O)[O-])ccc2O)o1`?
Tau fibril ThT: 2.8µM*; Tau fibril FP: inconclusive; VP16 counter: 3%; RORgamma inh: 5%; Tau fluor counter: 4.5µM*[quencher]

What do the screens show for `C=C1C(=O)O[C@@H]2[C@H]1[C@@H](OC(=O)/C(C)=C/C)C/C(C)=C\C(=O)/C=C(\C)[C@@H]2O`?
Tau fibril ThT: inconclusive; Tau fibril FP: inconclusive; VP16 counter: 11µM*; RORgamma inh: inconclusive; Tau fluor counter: 0%

What do the screens show for `CN(C)S(=O)(=O)Nc1ccc(-c2cn3ccsc3n2)cc1`?
Tau fibril ThT: -11%; Tau fibril FP: 0%; Tau fluor counter: -6%

What do the screens show for `CC(C)c1cccc(C(C)C)c1NC(=O)CN1C(=O)NC2(CCCC2)C1=O`?
VP16 counter: 2%; RORgamma inh: -13%

Results for CCCNC(=O)OC[C@@H]1O[C@H](CCO/N=C\[C@@H](OC)[C@H](C)/C=C\CC(=O)OC)C=C[C@@H]1Oc1ccc(OC)cc1 ?
Tau fibril ThT: -7%[11.5 µM]; Tau fibril FP: 5%[11.6 µM]; VP16 counter: -3%[10 µM]; RORgamma inh: 1%[10 µM]; Tau fluor counter: -14%[11.6 µM]

Results for Cc1ccc(N2C(=O)c3ccc(C(=O)N4CCN(c5ccc(C)c(C)c5)CC4)cc3C2=O)cc1 ?
Tau fibril ThT: -5%; Tau fibril FP: 3%; VP16 counter: -8%; RORgamma inh: 20%; Tau fluor counter: 4%

What do the screens show for `O=C(N=Nc1c(O)[nH]c2ccccc12)c1cc(-c2cccs2)[nH]n1`?
Tau fibril FP: -6%; VP16 counter: 0%; RORgamma inh: 5%; Tau fluor counter: inconclusive

How did Cc1cc(C)c2sc(NC(=O)C3CC3)nc2c1 do in these assays?
VP16 counter: -30%; RORgamma inh: 6.3µM*

Results for O=C(CC1Nc2cccc3cccc(c23)NC1=O)Nc1ccccc1 (centres undefined) ?
Tau fibril ThT: 9%; Tau fibril FP: 0%; VP16 counter: 1%; RORgamma inh: 13%; Tau fluor counter: 8%

Results for CCOc1ccc(-c2cc(CCCC(=O)Nc3cccc(OC)c3)no2)cc1 ?
Tau fibril ThT: inconclusive; Tau fibril FP: inconclusive; VP16 counter: inconclusive; RORgamma inh: 0.13µM*; Tau fluor counter: -23%

What do the screens show for `O=C(c1ccc2c(c1)OCCO2)C1CCN(C(=O)Nc2ccccc2F)CC1`?
VP16 counter: -24%; RORgamma inh: 11%

Results for CC(=O)c1ccc(NC(=S)Nc2ccc3[nH]c(=O)[nH]c3c2)cc1 ?
Tau fibril ThT: 1%; Tau fibril FP: -6%; VP16 counter: 5%; RORgamma inh: 0%; Tau fluor counter: -1%

What do the screens show for `O=C(NC1CCCCC1)c1ccc2c(c1)N(Cc1cccc(Cl)c1)C(=O)c1ccccc1S2=O` (centres undefined)?
Tau fibril ThT: -7%; Tau fibril FP: -2%; Tau fluor counter: -12%

How did CCCn1c(C(C)C)n[nH]c1=S do in these assays?
Tau fibril FP: 4%; VP16 counter: 0%; RORgamma inh: -24%; Tau fluor counter: -8%

What do the screens show for `Cc1nc2c(-c3ccccc3)c(C)[nH]n2c(=O)c1Cc1ccccc1`?
Tau fibril ThT: -11%; Tau fibril FP: -5%; VP16 counter: 7.1µM*; RORgamma inh: 2.8µM*; Tau fluor counter: -2%

What do the screens show for `O=C(CSc1nc2ccccc2c(=O)n1CC1CCCO1)Nc1ccc(F)cc1` (centres undefined)?
VP16 counter: 11%; RORgamma inh: -1%

Results for CC(C)Cc1nc(N2CCN(C(=O)c3ccccc3)CC2)c(C#N)c2c1CCC2 ?
Tau fibril ThT: inconclusive; Tau fibril FP: -3%; VP16 counter: 40µM*; RORgamma inh: 35µM*; Tau fluor counter: -6%

How did O=C1C(Cl)=C(N2CCN(Cc3ccccc3)CC2)C(=O)N1c1ccccc1 do in these assays?
Tau fibril ThT: 16µM*; Tau fibril FP: 25µM*; VP16 counter: 12%; RORgamma inh: 1%; Tau fluor counter: inconclusive

Results for O=C(N/N=C/c1cc(Cl)ccc1O)C(=O)Nc1ccccc1OC(F)(F)C(F)F ?
Tau fibril ThT: -1%; Tau fibril FP: inconclusive; VP16 counter: 2.5µM*; RORgamma inh: 0.89µM*; Tau fluor counter: -18%

What do the screens show for `ONCc1ccccc1`?
VP16 counter: -1%; RORgamma inh: -3%

How did CCNC(=S)N(CCc1c(C)[nH]c2ccc(C)cc12)Cc1cccs1 do in these assays?
Tau fibril ThT: inconclusive; Tau fibril FP: inconclusive; VP16 counter: inconclusive; RORgamma inh: 7.1µM*; Tau fluor counter: 14µM*[quencher]

Results for CC(=O)Oc1ccc(/C=N/NC(=S)Nc2ccccc2)cc1 ?
Tau fibril ThT: -18%; Tau fibril FP: -7%; VP16 counter: 2.5µM*; RORgamma inh: 2µM*; Tau fluor counter: -17%

What do the screens show for `[N-]=[N+]=Nc1nc2c(N)ncnc2n1C1OC(CO)C(O)C1O` (centres undefined)?
Tau fibril ThT: -2%; Tau fibril FP: -12%; VP16 counter: -7%; RORgamma inh: -33%; Tau fluor counter: -8%

What do the screens show for `O=C(OCC(=O)N1CCCCC1)c1cc2ccccc2cc1O`?
Tau fibril ThT: inconclusive; Tau fibril FP: -5%; VP16 counter: -16%; RORgamma inh: 6%; Tau fluor counter: -15%

How did COc1ccc(/C(C)=N/NC(=O)CNC(=O)Cc2ccccc2)c(OC)c1 do in these assays?
Tau fibril ThT: -1%; Tau fibril FP: 4%; VP16 counter: -21%; RORgamma inh: -1%; Tau fluor counter: 3%
